Test results as given in PubChem BioAssay.
“And” between values parts separate entries of the source, which are not always exact repeats. Equal entries are not always repeated. The source made the active and inactive calls. Cut-off read from the data, not from the text of the source, unless noted: active = inhibition above about 80%; inactive = the rest.

How the values were obtained:
[1] = P. berghei load reduction in hepatocytes – cell-based, HepG2, luciferase luminescence, HepG2 viability, primary screen (AID 624349; in the data active = parasite load remaining mostly below about 12%, no sharp cut-off; inactive = mostly above about 10%;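 note: 100% = mean of DMSO negative control wells on the same plate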); settings: P. berghei liver stage in HepG2, luciferase luminescence, concentration not given here; parasite load remaining: stronger effect = lower value; viability: measured here: HepG2 viability without parasites
[2] = system: Aerobactin synthetase IucA (Klebsiella pneumoniae); experiment: inhibition of K. pneumoniae IucA enzyme – biochemical, Tocris library, absorbance (AID 1345561; call rule not given here;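 note: 100% = enzyme without compound and 0% = no enzyme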); settings: purified IucA enzyme assay, absorbance (OD) read-out; stronger effect = lower value;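 tested at 8 µM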
[3] = viability loss with induced miR-34 in A549 – imaging, A549 dox-inducible miR-34, nuclei and caspase counts, primary screen (AID 1347080;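 active = compounds whose cell count with miR-34 switched on is under 0.7 times the count with it off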); settings: A549 miR-34 inducible, Hoechst nuclei count, 48 h
[4] = MELAS cybrid and Rieske KO viability enhancers – cell-based, MELAS cybrids, Rieske KO mouse fibroblasts, CellTiter-Glo, primary screen (AID 1508586;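 active = mean z-score across replicates of 1.96 or higher in either the MELAS or the Rieske mutant cell line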;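 note: z relative to plate mean and SD of compound and empty wells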); settings: low glucose
[5] = galactose survival enhancers in mitochondrial complex I cybrids – cell-based, galactose medium, ATP luminescence, primary screen (AID 1645843;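 active = z-score of at least 1.8 in each of two replicates, scored against plate mean and spread of sample wells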;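 note: positive z means more ATP and so rescue of galactose-driven cybrid death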); settings: complex I mutant cybrid cells, 72 h, stronger effect = higher value
[6] = growth inhibition, single agent or in combination, cell-based, chromothripsis tumors, cisplatin or BGB combos (AID 1671449); settings: LFS_MB_P medulloblastoma cells;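 note: cells exposed for 96 hours; 0% = vehicle DMSO and 100% = killing by high DMSO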
[7] = growth inhibition, single agent and combos, cell-based, chromothripsis tumors, cisplatin or BGB combos (AID 1671450); settings: HDN33 neuroblastoma cells, stronger effect = higher value;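 note: cells exposed to compound for four days; 0% = vehicle DMSO and 100% = cell killing by high DMSO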
[8] = growth inhibition, single agents and combos, ICB984, cell-based, cisplatin or BGB combos, synergistic combos for chromothripsis tumors (AID 1671451; call rule not given here;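 note: cells exposed for 96 hours before readout; 0% = vehicle DMSO and 100% = killing by high DMSO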); settings: ICB984 medulloblastoma cells, drug combinations, stronger effect = higher value
[9] = growth inhibition, single agents and combos, LFS_MB_1R, cell-based, cisplatin or BGB combos, synergistic combos for chromothripsis tumors (AID 1671452); settings: LFS_MB_1R medulloblastoma cells, stronger effect = higher value;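 note: cells exposed for 96 hours before readout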
[10] = growth inhibition, single agents and combos, HTB85, cell-based, BGB or cisplatin IC20 combos, synergistic combos for chromothripsis tumors (AID 1671453); settings: HTB85 osteosarcoma cells, drug combinations, stronger effect = higher value;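 note: cells exposed for 96 hours before readout; 0% = vehicle DMSO and 100% = high DMSO killing control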
[11] = growth inhibition, single agents and combos, CRL2098, cell-based, BGB or cisplatin IC20 combos, synergistic combos for chromothripsis tumors (AID 1671454); settings: CRL2098 osteosarcoma cells, drug combinations, stronger effect = higher value;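 note: cells exposed for 96 h before readout; 0% = vehicle DMSO and 100% = killing by high DMSO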
[12] = growth inhibition, single agents and combos, HD-MB03, cell-based, BGB or cisplatin IC20 combos, synergistic combos for chromothripsis tumors (AID 1671455; in the data active = inhibition above about 83%;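 note: 0% = vehicle DMSO and 100% = high DMSO as cytotoxic control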); settings: HD-MB03 medulloblastoma cells, stronger effect = higher value
[13] = growth inhibition, single agents and combos, UWB1.289, cell-based, BGB or cisplatin combos, synergistic combos for chromothripsis tumors (AID 1671456); settings: UWB1.289 ovarian carcinoma cells, stronger effect = higher value;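 note: cells exposed to compound for four days; 0% = vehicle DMSO and 100% = killing by high DMSO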
[14] = growth inhibition, single agents and combos, LFS_MB_2R, cell-based, cisplatin combos, synergistic combos for chromothripsis tumors (AID 1671457); settings: LFS_MB_2R medulloblastoma cells, stronger effect = higher value;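 note: cells exposed to compound for four days before readout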
[15] = growth inhibition, MDA-MB-436, cell-based, BGB or cisplatin combos, synergistic combos for chromothripsis tumors (AID 1671458; call rule not given here;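 note: cells exposed for 96 hours; 0% = vehicle DMSO and 100% = killing by high DMSO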); settings: MDA-MB-436 breast carcinoma growth inhibition, drug combinations, stronger effect = higher value
[16] = UWB1.289_BRCA1 ovarian cancer growth, cell-based, BGB or cisplatin combinations (AID 1671459); settings: UWB1.289 BRCA1 ovarian carcinoma, drug combinations, stronger effect = higher value
[17] = drug combination toxicity in non-malignant astrocytes – cell-based, BGB or cisplatin IC20 combos, cytotoxicity control for chromothriptic childhood tumor combination screen (AID 1671460); settings: Human astrocytes, viability inhibition, drug combinations, at 0.5 µM, stronger effect = higher value;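 note: cells exposed to compounds for 96 hours before viability readout; 0% = vehicle and 100% = killing control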
[18] = BT084 cell growth, single and combined drugs, ICGC_MB145, cisplatin and BGB IC40 combos (AID 1671461); settings: BT084 medulloblastoma cells, drug combinations, stronger effect = higher value;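 note: cells exposed to drugs for 96 hours; 0% = vehicle DMSO and 100% = high DMSO full killing control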
[19] = RCMB18 cell growth, single agent and combined, cisplatin and BGB IC40 combos (AID 1671462); settings: RCMB18 medulloblastoma cells, stronger effect = higher value;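 note: cells exposed to compound for four days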
[20] = CRL1545 cell growth, single agent and combined, cisplatin and BGB IC20 combos (AID 1671464); settings: CRL1545 osteosarcoma cells, stronger effect = higher value;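 note: cells exposed to compound for 96 hours before readout; 0% = vehicle DMSO and 100% = high DMSO killing control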
[21] = stronger effect = lower value, cell number ratio, induced over uninduced
[22] = measured here: relative caspase fold change +Dox/-Dox
[23] = measured here: total cells with miR-34 induction, stronger effect = lower value
[24] = measured here: total cells without miR-34 induction
[25] = MELAS cybrid survival, CellTiter-Glo 48 h, stronger effect = higher value
[26] = Rieske KO mouse fibroblast survival, CellTiter-Glo 72 h
[27] = measured here: combination with BGB IC40, at 0.05 µM
[28] = measured here: with BGB IC20 combination, at 0.5 µM
[29] = measured here: with cisplatin IC20 combination, at 0.5 µM
[30] = measured here: combination with cisplatin, at 0.5 µM
[31] = measured here: combination with cisplatin, at 5 µM

For `O=C(NC(NC(=S)Nc1ccc(F)c([N+](=O)[O-])c1)C(Cl)(Cl)Cl)C(c1ccccc1)c1ccccc1` (stereo unspecified), the parasite load remaining [1] was 37.9% (inactive), the viability [1] was 150% and the remaining activity [2] was 80.1% (inactive). The fold change [3, 21] was 0.886 (inactive) and 0.916 (inactive), the fold change [3, 22] was 0.378 and 1.21 and the cell count [3, 23] was 1760 and 1260. For the same molecule, the cell count [3, 24] was 1990 and 1380, the z-score [4, 25] was -0.482 (inactive) and the z-score [4, 26] was -0.549. For the same molecule, the z-score [5] was -0.7 (inactive), the inhibition ([6]; at 0.5 µM, stronger effect = higher value) was -14.4% (inactive) and -15.8% (inactive) and the inhibition ([6]; measured here: combination with BGB IC20, at 0.005 µM) was -15.1% and -22%. For the same molecule, the inhibition ([6]; measured here: combination with BGB IC40, at 0.005 µM) was -12.9% and -23.4%, the inhibition [6, 27] was -2.89% and -34.1% and the inhibition ([6]; measured here: combination with cisplatin, at 0.5 µM, stronger effect = higher value) was -21.5% and -41.9%. For the same molecule, the inhibition ([6]; measured here: combination with cisplatin, at 5 µM, stronger effect = higher value) was -21.2% and -42.7%, the inhibition ([7]; BGB combo, at 5 µM) was -9.61% and -16% and the inhibition ([7]; at 0.5 µM) was -0.93% (inactive) and -12% (inactive). The inhibition ([7]; cisplatin combo, at 5 µM) was -12.1% and -4.83%, the inhibition [7, 28] was -8.76% and -21.5% and the inhibition [7, 29] was 2.56% and -5.96%. For the same molecule, the inhibition ([7]; single agent, at 5 µM) was 4.16% and -9.08%, the inhibition ([8]; BGB IC20 combo, at 0.005 µM) was 7.62% and 15.2% and the inhibition ([8]; BGB IC40 combo, at 0.005 µM) was -20.7% and 11.9%. The inhibition ([8]; BGB IC40 combo, at 0.05 µM) was 35.5% and -11.2%, the inhibition ([8]; at 0.5 µM) was -22.3% (inactive) and -17.8% (inactive) and the inhibition ([8]; cisplatin combo, at 0.05 µM) was 33.7% and -15.2%. For the same molecule, the inhibition ([8]; cisplatin combo, at 0.5 µM) was -13.4% and -3.51%, the inhibition ([8]; cisplatin combo, at 5 µM) was -12.5% and -33.8% and the inhibition ([8]; measured here: 5 uM single agent, at 5 µM) was -8.95% and -2.73%. For the same molecule, the inhibition ([9]; at 0.5 µM) was 4.09% (inactive) and -12.4% (inactive), the inhibition [9, 27] was -23.4% and -14.6% and the inhibition [9, 30] was -13.7% and -10.4%. For the same molecule, the inhibition [9, 31] was 30.6% and -30.6%, the inhibition ([10]; at 0.5 µM) was 8.95% (inactive) and 0.41% (inactive) and the inhibition ([10]; measured here: with BGB IC20, at 0.5 µM) was 16.1% and 0.127%. The inhibition ([10]; measured here: with BGB IC20, at 5 µM) was 2.8% and -10.9%, the inhibition ([10]; measured here: with cisplatin IC20, at 0.5 µM) was 1.41% and -9.26% and the inhibition ([10]; measured here: with cisplatin IC20, at 5 µM) was 2.01% and -34.1%. For the same molecule, the inhibition ([10]; single agent, at 5 µM) was -3.27% and 7.66%, the inhibition ([11]; at 0.5 µM) was -40.5% (inactive) and -32.4% (inactive) and the inhibition ([11]; measured here: combination with BGB at IC20, at 0.5 µM) was -40.4% and -25.9%. The inhibition ([11]; measured here: combination with cisplatin at IC20, at 0.5 µM) was -32.4% and -44.5%, the inhibition ([12]; at 0.5 µM) was -6.28% (inactive) and -0.79% (inactive) and the inhibition ([12]; measured here: combo with BGB at IC20, at 0.5 µM) was -4.65% and -5.29%. The inhibition ([12]; measured here: combo with cisplatin at IC20, at 0.5 µM) was -1.73% and -0.093%, the inhibition ([13]; at 0.5 µM) was 1.14% (inactive) and 7.56% (inactive) and the inhibition ([13]; measured here: inhibition with BGB combination, at 0.05 µM) was -13.3% and -2.68%. The inhibition ([13]; measured here: inhibition with cisplatin combination, at 0.05 µM) was -5.95% and 6.61%, the inhibition ([14]; at 0.5 µM) was -3.23% (inactive) and -7.87% (inactive) and the inhibition [14, 30] was -13.3% and -8.76%. For the same molecule, the inhibition [14, 31] was -66.9% and -2.51%, the inhibition ([15]; at 0.5 µM) was -16.1% (inactive) and -3% (inactive) and the inhibition ([15]; measured here: BGB combination, at 0.5 µM) was -8.94% and -6.88%. For the same molecule, the inhibition ([15]; measured here: BGB combination, at 5 µM) was -14.6% and -14.8%, the inhibition ([15]; measured here: cisplatin combination, at 0.5 µM) was -23.9% and -0.178% and the inhibition ([15]; measured here: cisplatin combination, at 5 µM) was -32.1% and -10.9%. The inhibition ([16]; BGB combination, concentration series, at 5 µM) was 0.384% and 38.2%, the inhibition ([16]; at 0.5 µM) was 2.79% (inactive) and 5.22% (inactive) and the inhibition ([16]; cisplatin combination, concentration series, at 5 µM) was 64.5% and 45%. The inhibition [17] was 6.11% (inactive) and 4.43% (inactive), the inhibition ([17]; measured here: combo with BGB IC20) was 7.77% and 5.34% and the inhibition ([17]; measured here: combo with cisplatin IC20) was 14.5% and -0.76%. For the same molecule, the inhibition ([18]; at 0.5 µM) was -8.03% (inactive) and 6.1% (inactive), the inhibition ([18]; cisplatin combination, at 0.5 µM) was 5.04% and -12.2% and the inhibition ([18]; cisplatin combination, at 5 µM) was 12.2% and 15.1%. For the same molecule, the inhibition ([18]; measured here: BGB IC40 combination 0.05 uM, at 0.05 µM) was 8.16% and -30.4%, the inhibition ([18]; single agent, at 5 µM) was 13.4% and 28.8% and the inhibition ([19]; at 0.5 µM) was -8.16% (inactive) and -14.2% (inactive). The inhibition ([19]; cisplatin combo, at 5 µM) was -16.1% and 2.1%, the inhibition ([19]; measured here: BGB IC40 combination, at 0.05 µM) was -2.84% and -11.5% and the inhibition [19, 30] was 8.34% and 10.3%. The inhibition ([19]; single agent, at 5 µM) was -30.9% and -16.7%, the inhibition ([20]; at 0.5 µM) was 6.4% (inactive) and -19.7% (inactive) and the inhibition [20, 28] was 25.3% and -10.2%. For the same molecule, the inhibition [20, 29] was -5.35% and -26.5%, the inhibition ([20]; single agent, at 0.05 µM) was 5.52% and 12.5% and the inhibition ([20]; single agent, at 5 µM) was 4.21% and -26.5%.

With `CNC(CC(=O)O)C(=O)O` (stereo unspecified) the remaining activity [2] was 97.3% (inactive), the fold change [3, 21] was 0.825 (inactive) and 1.05 (inactive) and the fold change [3, 22] was 1.55 and 0.67. The cell count [3, 23] was 8200 and 8440, the cell count [3, 24] was 9940 and 8040 and the z-score [4, 25] was -0.165 (inactive). For the same molecule, the z-score [4, 26] was -0.287 and the z-score [5] was 0.29 (inactive).
